The structures appear in SMILES notation.

By residual activity is commonly meant the signal under treatment as a percentage of the control signal.

Serine/threonine-protein kinase PAK 6 (Homo sapiens), sequence (Q9NQU5 whole entry, looked up): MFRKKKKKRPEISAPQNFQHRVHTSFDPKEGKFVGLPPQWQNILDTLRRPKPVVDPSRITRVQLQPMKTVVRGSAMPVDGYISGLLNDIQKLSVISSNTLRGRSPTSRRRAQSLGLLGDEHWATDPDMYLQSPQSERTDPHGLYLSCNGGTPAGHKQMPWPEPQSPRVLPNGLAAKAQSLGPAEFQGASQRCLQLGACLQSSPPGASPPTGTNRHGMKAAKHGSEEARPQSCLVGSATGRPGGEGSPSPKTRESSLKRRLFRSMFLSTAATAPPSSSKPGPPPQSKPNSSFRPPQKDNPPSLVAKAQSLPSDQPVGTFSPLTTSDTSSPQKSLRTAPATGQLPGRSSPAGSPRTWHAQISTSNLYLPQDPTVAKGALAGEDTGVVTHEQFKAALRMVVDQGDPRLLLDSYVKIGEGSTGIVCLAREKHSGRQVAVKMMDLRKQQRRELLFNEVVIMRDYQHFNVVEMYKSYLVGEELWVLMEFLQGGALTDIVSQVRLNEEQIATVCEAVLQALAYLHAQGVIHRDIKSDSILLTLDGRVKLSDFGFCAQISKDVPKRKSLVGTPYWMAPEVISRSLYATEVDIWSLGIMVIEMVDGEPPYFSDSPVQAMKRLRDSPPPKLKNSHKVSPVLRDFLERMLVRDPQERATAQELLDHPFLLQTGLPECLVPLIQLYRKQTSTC

The target in one assay is Serine/threonine-protein kinase PAK 5 (Homo sapiens) (UniProt Q9P286). The following applies: at 10 µM.
Serine/threonine-protein kinase PAK 5 (Homo sapiens), sequence (Q9P286 whole entry, looked up): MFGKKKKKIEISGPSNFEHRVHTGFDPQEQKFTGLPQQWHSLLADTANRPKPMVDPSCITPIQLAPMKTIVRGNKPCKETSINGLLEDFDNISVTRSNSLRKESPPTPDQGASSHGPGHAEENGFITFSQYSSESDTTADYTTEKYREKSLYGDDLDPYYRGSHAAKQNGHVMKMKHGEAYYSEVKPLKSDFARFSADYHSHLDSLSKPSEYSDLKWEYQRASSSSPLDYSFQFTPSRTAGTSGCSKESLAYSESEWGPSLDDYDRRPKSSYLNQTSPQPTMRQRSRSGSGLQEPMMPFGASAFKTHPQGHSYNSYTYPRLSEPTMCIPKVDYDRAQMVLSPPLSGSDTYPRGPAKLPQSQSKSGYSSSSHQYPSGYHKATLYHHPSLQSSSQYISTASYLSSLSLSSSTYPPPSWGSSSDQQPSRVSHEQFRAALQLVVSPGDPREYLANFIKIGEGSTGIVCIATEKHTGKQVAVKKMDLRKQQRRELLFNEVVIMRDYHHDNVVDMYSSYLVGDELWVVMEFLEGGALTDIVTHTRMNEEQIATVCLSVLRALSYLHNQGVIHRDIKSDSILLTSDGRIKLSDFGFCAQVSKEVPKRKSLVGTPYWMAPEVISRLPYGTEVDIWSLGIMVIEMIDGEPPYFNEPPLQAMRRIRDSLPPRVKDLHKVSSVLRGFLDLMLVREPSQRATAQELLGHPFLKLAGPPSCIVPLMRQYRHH
In the case of `COc1cc2ncnc(Nc3cccc(Cl)c3)c2cc1OC`, the residual activity stood at 84%.

Turning to `O=C1Cc2c([nH]c3ccc(Br)cc23)-c2ccccc2N1`, the residual activity was 17%.

With `Cn1c2ccccc2c2c3c(c4c5ccccc5n(CCC#N)c4c21)CNC3=O`, the residual activity stood at 14%.

For `O=C(c1ccccc1)c1ccc(N2CCOCC2)cc1O`, the residual activity is 114%.

Turning to `CC(C)(C)n1nc(Cc2cccc3ccccc23)c2c(N)ncnc21`, the residual activity was determined as 77%.

Take `Oc1cccc(-c2nc(N3CCOCC3)c3oc4ncccc4c3n2)c1`: the residual activity came out at 84%.

`O=C1Cc2c([nH]c3ccc([N+](=O)[O-])cc23)-c2ccccc2N1`: the residual activity came out at 25%.

On to `O=c1cc(N2CCOCC2)oc2c1ccc1ccccc12`, for which the residual activity was determined as 81%.

As for `Nc1ncnc2c1c(-c1ccc(Oc3ccccc3)cc1)cn2C1CCCC1`, the residual activity stood at 44%.

As for `COc1cc2nccc(Oc3ccc(NC(=O)Nc4cc(C)on4)c(Cl)c3)c2cc1OC`, the residual activity stood at 52%.

As for `Cn1sc(=O)n(Cc2ccccc2)c1=O`, the residual activity amounted to 94%.

For the compound `O=C1NC(=O)c2c1c1c3ccccc3[nH]c1n1cncc21`, the residual activity came out at 91%.

With `Nc1ncnc2[nH]nc(Nc3ccc(F)cc3)c12`, the residual activity was 97%.

For `Nc1n[nH]c2nc3ccccc3nc12`, the residual activity turned out to be 70%.

As to `NC(=O)Nc1sc(-c2ccc(F)cc2)cc1C(N)=O`, the residual activity turned out to be 27%.

Consider `O=C(NC(NC(=S)Nc1ccc(F)c([N+](=O)[O-])c1)C(Cl)(Cl)Cl)C(c1ccccc1)c1ccccc1` (stereo not given), for which the residual activity was 66%.

As to `O=C1Nc2ccc(Cl)cc2/C1=C/c1cc(Cl)c(O)c(Cl)c1`, the residual activity was found to be 62%.

In the case of `COc1ccc(Cl)cc1NC(=O)Nc1cc(C)nc2ccccc12`, the residual activity was found to be 100%.

In the case of `COc1cc2nccc(Oc3ccc(NC(=S)NC(=O)c4ccccc4C)cc3)c2cc1OC`, the residual activity is 67%.

Turning to `O=c1cc(N2CCNCC2)oc2c(-c3ccccc3)cccc12`, the residual activity turned out to be 95%.

For the compound `CC(C)c1nn(-c2c(Cl)cccc2Cl)c2nc(Cc3ccc(OCCO)cc3)[nH]c(=O)c12`, the residual activity came to 21%.

For `O=C(O)/C=C/c1cc(Br)c(Br)c(Br)c1Br`, the residual activity came out at 82%.

As to `N#C/C(=C1/Nc2ccccc2S1)c1ccnc(NCCc2cccnc2)n1`, the residual activity is 72%.

Another assay concerns the target Serine/threonine-protein kinase PAK 6 (Homo sapiens) (UniProt Q9NQU5). As to conditions: at 1 µM.
Turning to `COc1cc2ncnc(Nc3cccc(Cl)c3)c2cc1OC`, the residual activity was found to be 102%.

As for `N#Cc1c(NC(=O)c2cccc3ccccc23)sc2c1CCCC2`, the residual activity was 100%.

Consider `COc1cc2c(cc1OC)-c1n[nH]c(Nc3cccc(F)c3)c1C2`, for which the residual activity was 98%.

On to `Cn1c2ccccc2c2c3c(c4c5ccccc5n(CCC#N)c4c21)CNC3=O`, for which the residual activity amounted to 4%.

`O=C1NC(=O)C(c2cn(CCCO)c3ncccc23)=C1c1cnccn1`: the residual activity came out at 78%.

As to `O=C(c1ccccc1)c1ccc(N2CCOCC2)cc1O`, the residual activity came out at 82%.

On to `CC(C)(C)n1nc(Cc2cccc3ccccc23)c2c(N)ncnc21`, for which the residual activity was determined as 98%.

In the case of `Oc1cccc(-c2nc(N3CCOCC3)c3oc4ncccc4c3n2)c1`, the residual activity is 100%.

`O=C1Cc2c([nH]c3ccc([N+](=O)[O-])cc23)-c2ccccc2N1`: the residual activity worked out at 61%.

`Nc1ncnc2c1c(-c1ccc(Oc3ccccc3)cc1)cn2C1CCCC1`: the residual activity stood at 91%.

With `COc1cc2nccc(Oc3ccc(NC(=O)Nc4cc(C)on4)c(Cl)c3)c2cc1OC`, the residual activity is 104%.

Consider `Cn1sc(=O)n(Cc2ccccc2)c1=O`, for which the residual activity was 96%.

With `CCCC(=O)Oc1ccc2[nH]c(C(=O)c3cc4ccccc4[nH]3)cc2c1`, the residual activity was 108%.

On to `O=C1NC(=O)c2c1c1c3ccccc3[nH]c1n1cncc21`, for which the residual activity was determined as 98%.

As for `Nc1ncnc2[nH]nc(Nc3ccc(F)cc3)c12`, the residual activity was determined as 102%.

As to `Nc1n[nH]c2nc3ccccc3nc12`, the residual activity amounted to 84%.

Regarding `NC(=O)Nc1sc(-c2ccc(F)cc2)cc1C(N)=O`, the residual activity amounted to 88%.

Take `COc1ccc(Cl)cc1NC(=O)Nc1cc(C)nc2ccccc12`: the residual activity is 91%.

Turning to `Nc1ncnc2c1cnn2-c1ccccc1`, the residual activity was found to be 92%.

With `O=C(c1cc2cc(O)ccc2[nH]1)c1cc2cc(O)ccc2[nH]1`, the residual activity came out at 83%.

For `COc1cc2nccc(Oc3ccc(NC(=S)NC(=O)c4ccccc4C)cc3)c2cc1OC`, the residual activity was determined as 95%.

As to `O=c1cc(N2CCNCC2)oc2c(-c3ccccc3)cccc12`, the residual activity worked out at 89%.

On to `CC(C)c1nn(-c2c(Cl)cccc2Cl)c2nc(Cc3ccc(OCCO)cc3)[nH]c(=O)c12`, for which the residual activity turned out to be 79%.

As to `O=C(O)/C=C/c1cc(Br)c(Br)c(Br)c1Br`, the residual activity amounted to 102%.

The target is the same in another assay. As to conditions: at 10 µM.
As to `COc1cc2ncnc(Nc3cccc(Cl)c3)c2cc1OC`, the residual activity was 87%.

Regarding `N#Cc1c(NC(=O)c2cccc3ccccc23)sc2c1CCCC2`, the residual activity turned out to be 66%.

As to `COc1cc2c(cc1OC)-c1n[nH]c(Nc3cccc(F)c3)c1C2`, the residual activity stood at 99%.

Regarding `Cn1c2ccccc2c2c3c(c4c5ccccc5n(CCC#N)c4c21)CNC3=O`, the residual activity was found to be 2%.

As for `O=C1NC(=O)C(c2cn(CCCO)c3ncccc23)=C1c1cnccn1`, the residual activity was found to be 75%.

On to `O=C(c1ccccc1)c1ccc(N2CCOCC2)cc1O`, for which the residual activity was determined as 85%.

In the case of `CC(C)(C)n1nc(Cc2cccc3ccccc23)c2c(N)ncnc21`, the residual activity came out at 79%.

Regarding `Oc1cccc(-c2nc(N3CCOCC3)c3oc4ncccc4c3n2)c1`, the residual activity turned out to be 78%.

Regarding `O=C1Cc2c([nH]c3ccc([N+](=O)[O-])cc23)-c2ccccc2N1`, the residual activity was found to be 41%.

Take `O=c1cc(N2CCOCC2)oc2c1ccc1ccccc12`: the residual activity was 94%.

Regarding `O=C1Nc2ccccc2/C1=C\c1c(Cl)[nH]c2ccccc12`, the residual activity turned out to be 85%.

With `Nc1ncnc2c1c(-c1ccc(Oc3ccccc3)cc1)cn2C1CCCC1`, the residual activity was 63%.

For `COc1cc2nccc(Oc3ccc(NC(=O)Nc4cc(C)on4)c(Cl)c3)c2cc1OC`, the residual activity is 54%.

As to `Cn1sc(=O)n(Cc2ccccc2)c1=O`, the residual activity came to 94%.

`CCCC(=O)Oc1ccc2[nH]c(C(=O)c3cc4ccccc4[nH]3)cc2c1`: the residual activity is 75%.

Take `O=C1NC(=O)c2c1c1c3ccccc3[nH]c1n1cncc21`: the residual activity turned out to be 73%.

For `Nc1ncnc2[nH]nc(Nc3ccc(F)cc3)c12`, the residual activity came to 81%.

As to `O=C1NC(=O)C(c2c[nH]c3ccccc23)=C1c1c[nH]c2ccccc12`, the residual activity was determined as 77%.

In the case of `Nc1n[nH]c2nc3ccccc3nc12`, the residual activity came out at 84%.

For `NC(=O)Nc1sc(-c2ccc(F)cc2)cc1C(N)=O`, the residual activity is 40%.

`O=C(NC(NC(=S)Nc1ccc(F)c([N+](=O)[O-])c1)C(Cl)(Cl)Cl)C(c1ccccc1)c1ccccc1` (stereo not given): the residual activity turned out to be 61%.

`COc1ccc(Cl)cc1NC(=O)Nc1cc(C)nc2ccccc12`: the residual activity is 88%.

For `Nc1ncnc2c1cnn2-c1ccccc1`, the residual activity stood at 86%.

As for `O=C(c1cc2cc(O)ccc2[nH]1)c1cc2cc(O)ccc2[nH]1`, the residual activity turned out to be 52%.

As to `COc1cc2nccc(Oc3ccc(NC(=S)NC(=O)c4ccccc4C)cc3)c2cc1OC`, the residual activity came out at 64%.

Turning to `O=c1cc(N2CCNCC2)oc2c(-c3ccccc3)cccc12`, the residual activity was found to be 82%.

For `CC(C)c1nn(-c2c(Cl)cccc2Cl)c2nc(Cc3ccc(OCCO)cc3)[nH]c(=O)c12`, the residual activity worked out at 51%.

On to `O=C(O)/C=C/c1cc(Br)c(Br)c(Br)c1Br`, for which the residual activity is 76%.

For the origin of these results see ChEMBL document CHEMBL2218924, “A broad activity screen in support of a chemogenomic map for kinase signalling research and drug discovery” (Biochem J, 2013).
